{
  "source": "PubChem BioAssay (NCATS)",
  "note": "Unmarked numbers belong to inactive results. Active and inactive are the calls of the source. The call rests on the fitted dose curve; in most records, active means well fitted inhibition curve with a large enough effect; inconclusive means small, poorly fitted or top-dose-only effect; inactive means flat fitted curve, though single readings scatter. Peptide text beside a SMILES is read from it.",
  "data": [
    {"target": "DNA dC->dU-editing enzyme APOBEC-3G (Homo sapiens) (UniProt Q9HC16)", "sequence (Q9HC16 whole entry, looked up)": "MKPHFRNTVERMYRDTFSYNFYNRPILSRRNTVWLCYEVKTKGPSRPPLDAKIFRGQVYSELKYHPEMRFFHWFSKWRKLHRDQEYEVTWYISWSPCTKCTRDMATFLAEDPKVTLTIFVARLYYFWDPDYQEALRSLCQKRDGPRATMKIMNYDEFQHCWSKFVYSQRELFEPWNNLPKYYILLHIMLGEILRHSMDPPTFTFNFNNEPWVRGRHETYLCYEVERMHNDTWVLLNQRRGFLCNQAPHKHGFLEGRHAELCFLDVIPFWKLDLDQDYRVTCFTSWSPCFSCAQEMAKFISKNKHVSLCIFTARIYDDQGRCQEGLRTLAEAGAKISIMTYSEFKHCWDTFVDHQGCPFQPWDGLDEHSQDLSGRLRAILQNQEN", "assay": "qHTS for inhibitors of Vif-A3G interactions: Validation (AID 588379); further: 0% is about no effect", "details": "Vif-A3G protein interaction assay; series mostly up to 46.1 µM; activity change, negative = inhibition: at the top concentration", "method_in_brief": "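Yellow fluorescence (Ex 488, Em 500-530) of Vif-coexpressing HeLa A3G-eYFP cells, scanned by Acumen cytometer, reports blocked A3G degradation. Cells plated at 700/well overnight at 37 deg C before compound addition, then a further overnight compound incubation at 37 deg C.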", "units": {"activity change, negative = inhibition": "%"}, "values": [
      {"smiles": "Cc1cn([C@H]2C[C@H](O)[C@@H](CO)O2)c(=O)[nH]c1=O", "activity change, negative = inhibition": -1.43},
      {"smiles": "Cc1c(C)c2c(c(C)c1O)CC[C@@](C)(CCC[C@H](C)CCC[C@H](C)CCCC(C)C)O2", "activity change, negative = inhibition": -8.84},
      {"smiles": "CC1=C(/C=C/C(C)=C/C=C/C(C)=C/CO)C(C)(C)CCC1", "activity change, negative = inhibition": -0.71},
      {"smiles": "CC(Cc1ccc(O)c(O)c1)C(C)Cc1ccc(O)c(O)c1", "note": "(stereo unspecified)", "activity change, negative = inhibition": -5.76},
      {"smiles": "OCc1ccccc1O[C@@H]1O[C@H](CO)[C@@H](O)[C@H](O)[C@H]1O", "activity change, negative = inhibition": 0.547},
      {"smiles": "O=c1ccn([C@@H]2O[C@H](CO)[C@@H](O)[C@H]2O)c(=O)[nH]1", "activity change, negative = inhibition": 0.914},
      {"smiles": "COC(=O)C1=C(C)NC(C)=C(C(=O)OCCCN2CCC(c3ccccc3)(c3ccccc3)CC2)[C@H]1c1cccc([N+](=O)[O-])c1", "outcome": "inactive"},
      {"smiles": "COC(=O)[C@H]1[C@H]2CC3c4[nH]c5ccccc5c4CCN3C[C@@H]2CC[C@@H]1O", "note": "(stereo partly specified)", "activity change, negative = inhibition": -2.71},
      {"smiles": "CCCC(=O)Nc1ncnc2c1ncn2[C@@H]1O[C@@H]2COP(=O)(O)O[C@H]2[C@H]1OC(=O)CCC", "activity change, negative = inhibition": -2.89},
      {"smiles": "CC(=O)N[C@@H](CC(=O)O)C(=O)N[C@@H](CCC(=O)O)C(=O)O", "note": "(Ac-Asp-Glu-OH)", "activity change, negative = inhibition": 0.386},
      {"smiles": "O=C(O)CC/C=C\\CC[C@H]1[C@@H](N2CCCCC2)[C@@H](O)C[C@@H]1OCc1ccc(-c2ccccc2)cc1", "activity change, negative = inhibition": -2.53}
    ]}
  ]
}
